Experimental findings from the OligoGym collection are described below.
Further: reference of the scale not given here.

The first test concerns the target NELL2. Nature of the test: pooled miR-30 sensor sort-seq; sequence = guide strand. Particulars: shRNA.
TAAGACGTCAATCTGTAGGGAA showed a sensor-assay potency score (higher = more potent) of 0.711.
Still for that read-out and setting: the value for TTACAAACTTTGCAACAGCTGT was -0.672; that for TTGTGATACACTCATCATGTTC was -1.15; that for TTATTTCTCTGTCCTAGCCAAA was -1.55.
In the case of TGTCACATTGAACAAAACCATC, the sensor-assay potency score (higher = more potent) was -1.67.
Same read-out and setting: the value for TAACCTTTACAAACTTTGCAAC was -0.975; that for TAAAATATCCTGTAGCTCCATG was -0.475.
The same measure, in the same setting: in the case of TTGCATGTCGTTCCATTCCCTG it was -1.03; in that of TAGAGTTTCACACTGGATGGTT, 0.431.
As for TCGACAGCTACAAACAGCCCTG, the sensor-assay potency score (higher = more potent) is -0.27.
For TTTCACAATAGCACTGATCCAA, the sensor-assay potency score (higher = more potent) stood at 0.272.

In another test the target is NETO2. The description is as above. Particulars: shRNA.
Sequence TTGACGTGGAGCAGCTTCCAAA registered a sensor-assay potency score (higher = more potent) of -1.08.
Still for that read-out and setting: in the case of TTGATAATCTAGGAACCTCAAA it was -1.24; in that of TTGCTCGAAATCCCAGTCCTTC, -0.463.
Still for that read-out and setting: in the case of TAAATGAATATTTTGCTCGAAA it was -0.895; in that of TAATCCACATGAATCTCCCTGT, 0.411.
Still for that read-out and setting: the value for TTAATCCACATGAATCTCCCTG was 0.06.
Turning to TTGTTTTCTCCTCTTGTTCTAC, the sensor-assay potency score (higher = more potent) was -0.539.
Still for that read-out and setting: in the case of TTTCAATAGAACTGCTTCCATC it was -1.24; in that of TAACAACACTTTGAGGACCGAG, -0.0442.
TTCTTTGACGTGGAGCAGCTTC returned a sensor-assay potency score (higher = more potent) of -0.587.
Still for that read-out and setting: in the case of TTATTAACAACACTTTGAGGAC it was -0.45; in that of TTAACATATATAGACTGCCTGA, -0.881.
